Screening data deposited in PubChem by National Center for Advancing Translational Sciences (NCATS).
Tau fibril ThT – qHTS for Inhibitors of Tau Fibril Formation, Thioflavin T Binding | Potency, µM (highest dose often 57.4 µM), inactives show top-dose activity, negative = inhibition, usual class: inhibitors | Microtubule-associated protein tau (Homo sapiens), P10636 | actives 2.1% (n = 270,000) | recombinant tau K18 P301L, heparin-induced fibrillization, ThT fluorescence; note: nearly all actives have a fitted effect of over 55% in size
Target sequence (P10636 561-689 P618L limits assumed): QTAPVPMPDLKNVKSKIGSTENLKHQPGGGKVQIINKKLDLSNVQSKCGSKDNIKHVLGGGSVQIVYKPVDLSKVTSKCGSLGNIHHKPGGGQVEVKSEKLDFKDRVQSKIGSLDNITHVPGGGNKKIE
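Heparin-induced (20 uM) aggregation of recombinant human K18 P301L tau, 15 uM unlabeled with 0.24 uM labeled, pH 7 acetate buffer, 6 hr at 37 C with compound. Fibrils quantified by 30 uM ThT fluorescence after 1 hr ambient incubation.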
KinaseGlo FLuc – Counterscreen for Luciferase (Kinase-Glo TM) Inhibition; Luciferin 4-monooxygenase (Photuris pensylvanica), Q27757; Kinase-Glo luciferase, ATP luminescence, 8 min; Potency, µM (titrated, usually from 38.3 µM), for inactives: at the highest dose activity change, negative = inhibition, hits mostly inhibitors; actives 0.28% (n = 200,000); AID 1379, 2008; note: nearly all actives have a fitted effect of over 60% in size
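Recombinant Kinase-Glo luciferase, 10 uM ATP (linear range), luciferin; imidazole pH 7.2 / KCl / MgCl2 / Tween / BSA buffer; 8 min RT; luminescence.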
Tau fluor cs – Counterscreen qHTS for Inhibitors of Tau Fibril Formation, Fluorescence Polarization; tau K18 P301L (four-repeat tau fragment) Alexa594 fluorescence, heparin fibrillization; Potency, µM (series often up to 57.7 µM), without a hit: at the top dose activity change, negative = decrease; actives 0.93% (n = 280,000); AID 1463, 2008; note: nearly all actives have a fitted effect of over 55% in size
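Human K18 P301L tau (15 uM unlabeled plus 0.24 uM Alexa 594-labeled, final) in 100 mM sodium acetate pH 7 was mixed with compound and 20 uM heparin and incubated 6 hr at 37 C.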
Tau FP inhib – qHTS for Inhibitors of Tau Fibril Formation, Fluorescence Polarization; K18 P301L tau heparin fibrillization, Alexa594 FP, 6 h; Potency, µM (titrated, usually from 57.7 µM), for inactives: at the top dose activity, negative = inhibition, hits mostly inhibitors; actives 0.39% (n = 280,000); note: nearly all actives have a fitted effect of over 55% in size
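FP of Alexa 594-tau after heparin (20 uM) induction. Substrate: human K18 P301L, 15 uM unlabeled, 0.24 uM labeled. Buffer 100 mM sodium acetate pH 7. 6 hr, 37 C.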
NPSR antagonist – qHTS Assay for Antagonists of the Neuropeptide S Receptor: cAMP Signal Transduction | CHO-NPSR cells, cAMP TR-FRET, antagonist mode | Potency, µM (titrated, usually from 38.3 µM), for inactives: at the top dose activity change, negative = inhibition, actives largely listed as inhibitors | AID 1461, 2008 | Q6W5P4 | actives 1% (n = 220,000); note: nearly all actives have a fitted effect of over 50% in size
Target sequence (Q6W5P4 whole entry, looked up): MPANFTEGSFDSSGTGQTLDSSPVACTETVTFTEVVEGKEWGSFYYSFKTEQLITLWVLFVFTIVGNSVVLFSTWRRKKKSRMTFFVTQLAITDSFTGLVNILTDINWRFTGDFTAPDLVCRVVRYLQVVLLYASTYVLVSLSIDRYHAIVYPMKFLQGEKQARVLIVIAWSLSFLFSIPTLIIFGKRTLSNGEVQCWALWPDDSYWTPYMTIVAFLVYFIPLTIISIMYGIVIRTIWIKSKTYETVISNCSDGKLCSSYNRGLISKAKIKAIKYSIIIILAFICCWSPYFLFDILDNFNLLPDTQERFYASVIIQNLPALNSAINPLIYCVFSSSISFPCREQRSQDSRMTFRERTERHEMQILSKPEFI
Starred values were filed as active, the others as inactive; ? = inconclusive; / = no result given; [ ] = remark or other dose. A selection: hits, their analogues and other compounds. The true share with any hit is near 3.3%. Calls come from the whole dose curve; as a rule, active = well fitted curve in the direction sought with a large enough effect; inconclusive = small, poorly fitted or top-dose-only effect, or another doubt; inactive = no such curve, though single readings can be large; an effect the other way counts as inactive or inconclusive. % is set by controls: 0 for no effect and ±100 for the full control effect; potency is the fitted concentration of half-maximal effect.

SMILES	Tau fibril ThT	KinaseGlo FLuc	Tau fluor cs	Tau FP inhib	NPSR antagonist
Cc1ccc(/C=C2\SC(=S)N(C3CCS(=O)(=O)C3)C2=O)cc1 (stereo unspecified)	?	0%	-16%	?	17%
CN1CCc2c(cc(O)c(O)c2Cl)C(c2cccc(Cl)c2)C1 (stereo unspecified)	?	-1%	-23%	-7%	-17%[46.1 µM]
O=C(Nc1ccc(C(F)(F)F)cc1)c1cc(S(=O)(=O)NCC2COc3ccccc3O2)ccc1F (stereo unspecified)	7%	1%	?	13µM*	-15%[46.1 µM]
Cc1cccc(CN2C(=O)N/C(=C/c3cc(C)n(-c4cc(C)ccn4)c3C)C2=O)c1	?	-3%	?	1%	16µM*
COc1cc(/C=N/NC(=O)c2cc(-c3cccs3)nc3ccccc23)ccc1O	?	/	18µM*[quencher]	3%	51%
Cc1ccc(C(=O)Nc2cccc(OCc3cc(=O)n4c5c(sc4n3)CCCC5)c2)cc1	3%	/	-9%	0%	/
CCCCNC(=O)CSc1nc2ccccc2nc1Cc1ccccc1	-12%	/	-11%	-2%	/
CCN(CC)c1ccc(-n2nc3cc(C)c(NC(=O)c4ccccc4F)cc3n2)cc1	?	/	?	10%	/
CC1(OC(=O)c2ccc(Cl)nc2)C(=O)C=C2C=C3CCCN3C=C2C1=O (stereo unspecified)	5µM*	-3%[7.66 µM]	-11%[11.6 µM]	?	9%
O=C(CSc1nnc(SCc2cccc3ccccc23)s1)N/N=C/c1c[nH]c2ccccc12	-15%	2%	3.5µM*[quencher]	14%	14%
O=C(Nc1nc2ccccc2[nH]1)c1ccccc1F	-3%	2µM*	3%	12%	-10%[46.1 µM]
COc1ccc2sc(N(Cc3cccnc3)C(=O)C3CCCCC3)nc2c1	-17%	/	-18%	6%	/
COc1ccc(N2CSC3=C(C#N)C(c4ccc(OC)c(OC)c4)CC(=O)N3C2)c(OC)c1 (stereo unspecified)	7.9µM*	-4%	?	16µM*	-3%[46.1 µM]
CCOC(=O)c1ccc(N2CSC3=C(C#N)C(c4cccs4)CC(=O)N3C2)cc1 (stereo unspecified)	?	5%	-15%	?	-10%[46.1 µM]
COc1cccc(N2CCN(c3ncnc4c3cnn4-c3ccc(C)cc3C)CC2)c1	?	2%	-15%	9%	10µM*
CCOC(=O)N1CCN(S(=O)(=O)c2ccc(C(=O)NNc3nc4c(C)cc(C)cc4s3)cc2)CC1	-7%	0%	-12%	0%	-16%
CNc1ccccc(-c2ccc3cc4c(cc3n2)OCO4)c1=O	5µM*	?	?	-14%	-24%
CCc1cc2c(N=Nc3c(O)[nH]c4ccccc34)ncnc2s1	?	-1%	-5%	-4%	6%
CSC(=[SH+])N=N/C(=C1/C=CC=CN1)c1ccccn1.[Cu][Br]	/	-2%[7.66 µM]	/	/	/
O=C1CSc2ccc(C(=O)Nc3cccc(S(=O)(=O)Nc4ccc(Br)cc4)c3)cc2N1	6%	0%	10µM*[quencher]	18µM*	?
O=C(O)c1cc(N/N=C/c2ccc3c(c2)OCO3)ccc1Cl	?	-2%	-14%	6%	7%
O=C(NCc1ccco1)c1cc2ccc(O)cc2oc1=O	-10%	5µM*	-15%	4%	-25%[46.1 µM]
COc1ccccc1N1CCN(C(=O)CSc2n[nH]c(-c3ccccc3Cl)n2)CC1	-10%	/	-14%	?	/
CC(C)COc1ccc(C(=O)Nc2sc3c(c2C(=O)O)CC(C)(C)OC3)cc1	16µM*	0%	?	-8%	41%
Cc1cc(C)nc(SCC(=O)NC2=NC(=O)C(C)S2)n1 (stereo unspecified)	?	5%	-8%	?	-4%[46.1 µM]
SMILES	Tau fibril ThT	KinaseGlo FLuc	Tau fluor cs	Tau FP inhib	NPSR antagonist
O=C(/C=C/c1ccco1)NC(=S)Nc1nc(-c2ccc3ccccc3c2)cs1	?	17%	-27%	-2%	1.3µM*
C=CCn1c(O)c(C2=c3ccccc3=NC2=O)s/c1=N/c1nccs1	?	-9%	?	?	-12%[46.1 µM]
CN(C)c1ccc(NC(=S)c2ccccn2)cc1	3.5µM*	13µM*	?	4%	-33%
O=C(O)c1ccc(-c2ccc(/C=N/Nc3ccc([N+](=O)[O-])cc3)o2)cc1	/	/	11%[0.0958 µM]	-6%[0.0958 µM]	-34%
COc1ccc2nc(NC(=O)c3ccoc3C)sc2c1	-4%	3.2µM*	-1%	-1%	-12%[46.1 µM]
CC(=O)C1=C(c2cccc([N+](=O)[O-])c2)N(C(C)=O)n2c(C)nnc2S1	3.5µM*	0%	-29%	?	-34%
CC(=O)Nc1ccc(Nc2ncnc(N)c2[N+](=O)[O-])cc1	-9%	/	11%	-2%	3%
CCc1ccc(NC2CC(=O)N(CCc3ccc(OC)c(OC)c3)C2=O)cc1 (stereo unspecified)	-10%	-1%	-6%	11%	2%
C=C1/C(=C\C=C2/CCC[C@]3(C)C([C@H](C)CCCC(C)(C)O)CC[C@@H]23)C[C@@H](O)C[C@@H]1O (stereo partly specified)	?	/	-6%	?	/
Cc1ccc(-c2[nH]nc(N)c2N=Nc2cccc(Cl)c2C)cc1	13µM*	-2%	6.3µM*[quencher]	?	?
Oc1[nH]c2ccccc2c1N=NC(=S)NCCc1ccccc1	14µM*	2%	13µM*[quencher]	?	-52%
CC(=O)c1cc(NC(=O)c2ccc(Cl)cc2)c(=O)oc1/C=C/N(C)C	10µM*	-2%	-27%	?	-13%[46.1 µM]
COc1cccc2nc3cc(C)c(C)cc3nc12	22µM*	/	-27%	?	56%
O=C(O)c1ccc(N/N=C/c2ccc(-c3ccc(Cl)cc3Cl)o2)cc1	?	/	?	17%	?
CCOC(=O)c1cccc(NC(=O)Cn2c(=O)c3cccn3c3ccccc32)c1	?	/	?	13µM*	/
O=C(/C=C\c1ccco1)Nc1nc(-c2ccccc2)cs1	8%	-5%	7%	4%	19%
CCCNC(=O)C1Cc2cc(S(=O)(=O)N3CCCCCC3)ccc2N1C(C)=O (stereo unspecified)	7%	/	4%	1%	/
Cc1ccc(C)c(-c2csc(-c3c(N)c(C(=O)c4ccc5c(c4)OCO5)n4ccccc34)n2)c1	-14%	/	?	2%	/
CCC(CCC(C)C1CCC2C3CCC4CC(O)CC[C@@]4(C)C3CC[C@@]12C)C(C)C (stereo partly specified)	-1%	0%	1%	2%	/
CN(C)c1ccc(N=Nc2nc3ccccc3n2C)cc1	0.5µM*	/	13µM*[quencher]	?	?
O=C(NCCc1ccccc1)c1ccc2nc(-c3ccco3)c(-c3ccco3)nc2c1	7.1µM*	-2%	?	?	?
Cc1ccc(NC(=O)c2ccc3nc(Cc4ccccc4)oc3c2)cc1F	-5%	/	-19%	?	/
CCOCCCNc1nc2c(C)cccn2c(=O)c1/C=C1\SC(=S)N(C(C)CC)C1=O (stereo unspecified)	?	/	-1%	22µM*	?
